This is a sample that favours compounds with a hit; in the whole collection about 0.2% have one here.
Bim-Bfl-1 = inhibitors of Bim-Bfl-1 interaction, human; 190,000 tested, 0.12% active; Q16548; AID 1008; inhibition, % at 10 µM; Bead-based flow cytometry, Bim-Bfl-1 binding inhibition;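 note: 0% = wells without compound plus tracer and 100% = blocker peptide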
Target sequence (Q16548 whole entry, looked up): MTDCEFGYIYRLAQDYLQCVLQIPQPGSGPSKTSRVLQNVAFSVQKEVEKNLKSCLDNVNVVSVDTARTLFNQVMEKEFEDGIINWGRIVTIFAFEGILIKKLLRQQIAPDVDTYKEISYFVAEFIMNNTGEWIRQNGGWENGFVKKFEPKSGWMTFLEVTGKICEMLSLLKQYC
Bim-Bcl-2 = human Bim-Bcl-2 interaction inhibition; AID 950; inhibition, % at 10 µM; 190,000 tested, 0.06% active; Bead-based flow cytometry, Bim peptide-Bcl-2 binding; in the data active = inhibition above about 40%;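 note: 0% = no compound wells with probe peptide and 100% = reference peptide inhibitor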
Bcl-XL Bim block = human Bim-Bcl-XL interaction inhibition; 190,000 tested, 0.04% active; AID 1007; Q07817; Bim peptide-Bcl-XL binding, bead flow cytometry, fluorescence; inhibition, % at 10 µM
Target sequence (Q07817 whole entry, looked up): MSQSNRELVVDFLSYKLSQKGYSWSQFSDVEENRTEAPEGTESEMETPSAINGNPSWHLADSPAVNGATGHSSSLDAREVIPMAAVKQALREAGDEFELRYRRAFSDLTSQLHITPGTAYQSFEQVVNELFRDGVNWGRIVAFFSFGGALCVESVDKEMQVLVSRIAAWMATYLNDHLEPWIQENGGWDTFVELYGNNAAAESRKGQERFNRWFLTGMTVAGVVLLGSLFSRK
Bcl-B Bim block = human Bim-Bcl-B interaction inhibition; Q9HD36; bead-based flow cytometry, Bim peptide-Bcl-B binding; inhibition, % at 10 µM; 190,000 tested, 0.073% active; AID 951;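 note: 0% = tracer peptide without compound and 100% = reference inhibitor peptide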
Bcl-W Bim block = human Bim-Bcl-W interaction inhibition; inhibition, % at 10 µM; 190,000 tested, 0.02% active; bead-based flow cytometry, Bim peptide-Bcl-W binding; AID 952; Q92843;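 note: 0% = bound tracer without compound and 100% = peptide blocker; higher means less fluorescent Bim peptide bound to Bcl-W beads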
Bim-Bcl-XL DR = confirmation of regulators of human Bim-Bcl-XL interaction. inhibition of binding at 100 µM. shares compounds with Bim-Bfl-1. bead-based flow cytometry, Bim-Bcl-XL binding. 40 tested, under 10 active; call rule not given here
Numbers without * were called inactive; / = no result shown. Cut-off read from the data, not from the text of the source, unless noted: active = inhibition above about 40%.

SMILES	Bim-Bfl-1	Bim-Bcl-2	Bcl-XL Bim block	Bcl-B Bim block	Bcl-W Bim block	others
CN1CCc2cccc3c2[C@@H]1Cc1ccc(O)c(O)c1-3	40*	40*	22	-12	51*
O=C1c2ccccc2-c2onc3ccc(NCc4ccco4)c1c23	40*	48*	76*	41*	70*
C/C(=N/NS(C)(=O)=O)c1ccc2ccccc2c1	-2	-2	-2	0	-2
CNc1ccc(Br)cc(C(=O)/C=C/c2cccc(OC)c2)c1=O	27	32	8	-19	9
CC(C)C(=O)Nc1ccc(C(=O)NNC(=O)CCc2ccccc2)cc1	-10	-6	-4	-10	-5
O=C(C[n+]1ccc(-c2nnc3n2CCC3)cc1)c1ccc(Cl)c(Cl)c1	2	11	14	43*	25
O=C(CCNS(=O)(=O)c1cccc2nsnc12)NCc1ccccc1Cl	2	-2	-1	-4	-1
CCN(CC)c1ccc(NC(=O)c2ccccc2F)cc1S(=O)(=O)Nc1ccccc1OC	29	4	-6	-31	3	Bim-Bcl-XL DR=-11
Cc1nc(Nc2ccccc2C(F)(F)F)sc1C(=O)N(C)C	-6	-3	-6	-8	-4
O=C(CNC(=O)c1ccc(S(=O)(=O)N2CCCC2)cc1)N/N=C/c1ccc(Cl)cc1	-12	-6	-4	-6	-2
CCN1C(=O)/C(=C\C=C2/C=CC=CN2CC)SC1=S	21	7	0	-6	3	Bim-Bcl-XL DR=-1.7
O=C(CCC1CCCCC1)Nc1nccs1	-17	-8	-4	-11	-5
Cc1ccc(CSCC(=O)N/N=C/c2sccc2C)cc1	-9	-5	-10	-7	3
CC(C)(C)C1=CC(=Nc2ccccc2N)C=C(C(C)(C)C)C1=O	0	-1	-6	-6	-3
CN(C)/C=C1\NC(=S)N(c2ccccc2)C1=O	-1	-1	-3	-13	0
COC(=O)c1ccc2c(=O)n(Cc3ccc(C(=O)NC(C)C)cc3)c(=S)[nH]c2c1	-12	-2	-1	-7	-5
COc1ccc2cc(CN(CCc3ccccc3)Cc3nnnn3CC3CCCO3)c(=O)[nH]c2c1 (stereo not given)	44*	31	42*	21	25
Clc1nc(NCc2cccnc2)nc(N2CCOCC2)n1	22	23	49*	73*	47*
N#CC(C#N)=C1C=CC=CN1/C(=C\c1ccccc1Cl)C(=O)c1ccccc1	59*	30	16	1	34
N#CC1=C(S)N(c2ccc(F)cc2)C(c2cccs2)NC1=O (stereo not given)	0	1	-1	0	0
O=C1CN(C(=S)Nc2ccccc2Cl)CCN1	-3	-6	-1	-14	0
COc1ccc(-c2ccc(CCC(=O)O)n2NC(=O)c2cccs2)cc1	-23	-10	-7	-8	0
CCOC(=O)C1=C(O)/C(=C\c2ccc(OC)c(OC)c2)N=C1C	-2	-1	-4	0	-3
Cc1cccc(N2C(S)=C(C#N)C(=O)NC2c2cccs2)c1 (stereo not given)	42*	21	35	18	25
O=C(COc1ccccc1Br)NCc1ccccn1	44*	71*	10	75*	5
SMILES	Bim-Bfl-1	Bim-Bcl-2	Bcl-XL Bim block	Bcl-B Bim block	Bcl-W Bim block	others
CCOc1cc(S(=O)(=O)Nc2ccc(Cl)cn2)ccc1F	-12	-5	-10	-6	0
Cc1ccccc1-n1c(SCc2csc(Nc3ccccc3)n2)nnc1-c1cccnc1	-7	-7	-4	-11	-6
O=C(O)c1ccc(NC2=C/C(=N/S(=O)(=O)c3ccccc3)c3ccccc3C2=O)cc1	47*	12	2	-21	19
O=C(CSc1nnc(COc2cccc3ccccc23)o1)N1c2ccccc2CCc2ccccc21	0	0	1	-2	0
CNC(=O)CC1C(=O)N(Cc2ccccc2)C(=S)N1NC(=O)c1cccc(F)c1 (stereo not given)	40*	27	40*	25	28
COc1ccc(CCNC(=O)c2cc(-c3ccco3)on2)cc1OC	-3	1	0	0	1
CCN(CC)C(=O)C1CCCN(c2ncnc3c2cnn3-c2cccc(C)c2)C1 (stereo not given)	-12	-5	1	-1	6
COc1ccc(OC)c(NC(=O)CCCN2C(=S)NC(C)(C)CC2C)c1 (stereo not given)	50*	43*	49*	54*	42*
O=C1c2ccccc2C(=O)c2cc(S(=O)(=O)Nc3ccccc3)ccc21	-1	0	-6	41*	-5
